PubChem BioAssay (NCI)
Compounds without any hit were thinned out: in the full panel of roughly 83,000, 20% have a hit.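 Percent growth is the endpoint: 0 to 100 indicates growth inhibition (40 means 60% inhibition), 0 means no net growth, and negative values indicate cell death.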 A number with no mark means an inactive call. Active and inactive are the calls of the source. The calls were made as follows: active = growth percent below 10; inactive = the rest.

Key:
Assay in all cases: NCI-60 one-dose screen, 48 h (100 = growth as untreated, 0 = no growth, -100 = all killed)
Conditions in all cases: 10 µM unless noted
[1] = system: SK-MEL-2 melanoma
[2] = system: EKVX NSCLC
[3] = system: SN12C renal
[4] = system: UO-31 renal
[5] = system: TK-10 renal
[6] = system: ACHN renal
[7] = system: CAKI-1 renal
[8] = system: CCRF-CEM leukemia
[9] = system: MOLT-4 leukemia
[10] = system: SR leukemia
[11] = system: RPMI-8226 leukemia
[12] = system: OVCAR-8 ovarian
[13] = system: OVCAR-5 ovarian
[14] = system: OVCAR-4 ovarian
[15] = system: SK-OV-3 ovarian
[16] = system: IGROV1 ovarian
[17] = system: OVCAR-3 ovarian
[18] = system: HS 578T breast
[19] = system: NCI/ADR-RES ovarian

SMILES | growth [1] | growth [2] | growth [3] | growth [4] | growth [5] | growth [6] | growth [7] | growth [8] | growth [9] | growth [10] | growth [11] | growth [12] | growth [13] | growth [14] | growth [15] | growth [16] | growth [17] | growth [18] | growth [19]
C#CCNC(=O)c1cccc2c1cc(C)n2-c1nc2c(c(NCc3ccccc3)n1)CCCC2 | -38% (active) | -30.4% (active) | -41.3% (active) | -63.8% (active) | -15% (active) | 3.27% (active) | 3.06% (active) | 5.3% (active) | -8.18% (active) | 6.53% (active) | 0.445% (active) | 12.8% | 8.62% (active) | -11.8% (active) | 2.45% (active) | -21.7% (active) | -61.2% (active) | 8.06% (active) | 1.28% (active)
COc1ccc(/C=C2\Oc3cc(OCCCN4CCCCC4)ccc3C2=O)cc1OC | 108% | 91.5% | 93.5% | 67.9% | 89.1% | 93.2% | 92.8% | 28.9% | 83.3% | -18.7% (active) | 90.6% | 94.4% | 95.2% | 89.4% | 113% | 93.9% | 93% | 92% | 97.1%
CCOC(=O)c1ccc2c(c1)ncn2-c1ccc(NC(=O)Nc2cccc(C)c2)cc1 | 85.4% | 84.7% | 69.6% | 66.6% | 123% | 66.7% | 74.6% | 45.8% | 43.2% | 19.9% | 45.5% | 83.8% | 85.5% | 75.7% | 97.5% | 98.9% | 96.9% | 84.1% | 72.2%
COc1cccc(-c2cc(C(=O)Nc3ccc(/C=C/c4ccc(OC5CCN(C)CC5)cc4)cc3)ccc2OC)c1 | 98.5% | 27.2% | -78.3% (active) | 37.7% | 1.81% (active) | 60.1% | 109% | -10.8% (active) | -36.4% (active) | -44.4% (active) | -32.7% (active) | -38.8% (active) | 25.2% | -56.5% (active) | 109% | -56.3% (active) | -82.9% (active) | -22.9% (active) | -11.2% (active)
COc1cc2nc(-c3ccc(Cl)cc3)cc(OCCCN3CCCCC3)c2cc1OC | 65.7% | 66.2% | 41.8% | 41.8% | 89.9% | 34% | 0.0525% (active) | 49% | 37.1% | 9.98% (active) | 21% | 49.8% | 49.3% | 61.7% | 78.9% | 33.2% | 72% | 62.1% | 46.4%
CCN(CC)c1ccc(/C=N/NC(=O)CSc2nc3ccccc3c(=O)n2CCc2ccc(S(N)(=O)=O)cc2)c(O)c1 | 38.5% | 33.8% | 28.2% | 28.2% | 31.3% | 28.7% | 36% | 7.41% (active) | 7.09% (active) | 13.8% | -31.5% (active) | 8.51% (active) | 47.7% | 19.7% | 41.1% | 13.7% | 1.89% (active) | 46.3% | 82.6%
NC1[C@H](c2c[nH]c3ccccc23)c2c([nH]c3ccccc23)[C@H]1c1c[nH]c2ccccc12 (some centres undefined) | 98.2% | 85.1% | 88.9% | 80.2% | 119% | 88% | 84.8% | 94.5% | 80.6% | 81.7% | 77.7% | 99.8% | 92.7% | 86.6% | 115% | 63.9% | 78.2% | 83.8% | 81.7%
Cc1ccc(-n2cc(-c3ccccc3)c3c2N=NN2CCN=C32)cc1 | 103% | 87.5% | 96% | 74.5% | 141% | 105% | 68.7% | 101% | 97.3% | 86% | 93.4% | 107% | 101% | 97.2% | 104% | 88.5% | 106% | 100% | 102%
C/C(=N\Nc1cc(C)nc2ccc(Br)cc12)c1ccc([N+](=O)[O-])cc1 | 93.1% | 78.2% | 60.2% | 64.4% | 115% | 42.5% | 84.6% | 13.5% | 53.1% | 1.78% (active) | 27.5% | 50.8% | 111% | 47% | 84.1% | 53.4% | 26.8% | 96.8% | 81.1%
COc1ccccc1NS(=O)(=O)c1cccc(C(=O)Nc2ccc(Br)cc2)c1 | 57.7% | 20.1% | 51.8% | 27.3% | 61.5% | 46.2% | 27.5% | 40.1% | 26.8% | 50.4% | 38.4% | 57.6% | 68.9% | 35.3% | 44.1% | 46.6% | 45.8% | 73.8% | 27.6%
CC(=O)Nc1ccc(-c2ccc3c(c2)NC(=O)/C3=C\c2ccc[nH]2)cc1 | 96% | 49.5% | 94.6% | 38.8% | 70.2% | 69.5% | 78.1% | 94.8% | 87.3% | 36.5% | 94.4% | 99.8% | 73% | 102% | 121% | 96.6% | 104% | 110% | 96.7%
C=C(C)[C@@H]1CC[C@]2(C(=O)N3CCN(C)CC3)CC[C@]3(C)[C@H](CC[C@@H]4[C@@]5(C)C/C(=C/c6cccnc6)C(=O)C(C)(C)[C@@H]5CC[C@]43C)[C@@H]12 | 82.8% | 83.8% | 57.6% | 57.2% | 101% | 71.7% | 79.8% | 28.9% | 14.9% | 19.9% | 21.2% | 56.2% | 100% | 49.2% | 83.8% | 96% | 57.5% | 76.4% | 64.2%
O=C(C1CCC1)N1N=C(c2ccc(-n3ccc(C(F)(F)F)n3)cc2)CC1c1ccc[nH]1 (centres undefined) | 101% | 90.4% | 98.3% | 94.4% | 89.1% | 102% | 91.5% | 89.9% | 74.8% | 81.9% | 63.2% | 95.4% | 94.8% | 112% | 133% | 99.6% | 107% | 101% | 95.5%
CCCCCOc1ccc(/C=N/Nc2cc(C)nc3ccc(Cl)cc23)cc1 | 93.1% | 66.7% | -88.1% (active) | -99.6% (active) | -22.5% (active) | -73.5% (active) | 28.7% | 1.69% (active) | -38.9% (active) | -21.9% (active) | -23.1% (active) | -43.1% (active) | 93.7% | -14.1% (active) | 90.4% | -76.8% (active) | -79.4% (active) | 51.3% | 53.5%
CCCCCCNC(=O)Oc1ccc(/C(=C(\C)c2ccccc2)c2ccc(OCCN3CCCCC3)cc2)cc1 | 75.3% | 77.7% | 71.4% | 39.4% | 83.3% | 90.2% | 44.8% | 60.7% | 43.7% | -8.47% (active) | 39.6% | 76.6% | 93.9% | 71% | 71.8% | 63.7% | 66.9% | 76.3% | 63.1%
COc1cc2oc(-c3cccc(C(=O)Nc4ccc(Cl)cc4)c3)cc(=O)c2c(O)c1OC | 83.1% | 77.2% | 41.5% | 47% | 75.5% | 33.4% | 55% | 75.6% | 74.1% | 65.1% | 70% | 16.3% | 79.1% | -30.4% (active) | 58.3% | 54% | 30.4% | 6.66% (active) | 37.3%
